Experimental data taken from PubChem BioAssay AID1159580 (chemical genetic matrix, 2015).
Hit rate of the full screen: of about 5,500 compounds, about 2,000 (36%) were called active. Another 18% or so got no clear call; they are omitted. No stated cut-off is given here; in the data, active means normalized growth mostly below about 0.91 (no sharp cut-off); inconclusive means no clear call, values can overlap the other calls; inactive means mostly above about 0.92. The list shows a part of the results.

Assay: chemical genetic growth profiling, strain panel (AID 1159580);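 further: tested at 20 µM; growth read once vehicle control cultures reached saturation at 30 °C; 1 = growth at the plate median or of vehicle wells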
Conditions: growth OD
[1] = S. cerevisiae deletion strains, locus YAR019C, strain CDC15, stronger effect = lower value
[2] = S. cerevisiae deletion strains, locus YBL105C, strain PKC1, stronger effect = lower value
[3] = S. cerevisiae deletion strains, locus YBR135W, strain CKS1, stronger effect = lower value
[4] = S. cerevisiae deletion strains, locus YBR136W, strain MEC1, stronger effect = lower value
[5] = S. cerevisiae deletion strains, locus YBR160W, strain CDC28, stronger effect = lower value
[6] = S. cerevisiae deletion strains, locus YDL017W, strain CDC7, stronger effect = lower value
[7] = S. cerevisiae deletion strains, locus YDL028C, strain MPS1, stronger effect = lower value
[8] = S. cerevisiae deletion strains, locus YDL101C, strain DUN1, stronger effect = lower value
[9] = S. cerevisiae deletion strains, locus YDL108W, strain KIN28, stronger effect = lower value
[10] = S. cerevisiae deletion strains, locus YDL132W, strain cdc53, stronger effect = lower value
[11] = S. cerevisiae deletion strains, locus YDL214C, strain PRR2, stronger effect = lower value
[12] = S. cerevisiae deletion strains, locus YDR052C, strain DBF4, stronger effect = lower value
[13] = S. cerevisiae deletion strains, locus YDR054C, strain cdc34, stronger effect = lower value
[14] = S. cerevisiae deletion strains, locus YDR226W, strain ADK1, stronger effect = lower value
[15] = S. cerevisiae deletion strains, locus YDR477W, strain SNF1, stronger effect = lower value
[16] = S. cerevisiae deletion strains, locus YER123W, strain YCK3, stronger effect = lower value
[17] = S. cerevisiae deletion strains, locus YER133W, strain GLC7, stronger effect = lower value
[18] = S. cerevisiae deletion strains, locus YFL009W, strain cdc4, stronger effect = lower value
[19] = S. cerevisiae deletion strains, locus YFL029C, strain CAK1, stronger effect = lower value
[20] = S. cerevisiae deletion strains, locus YFR003C, strain YPI1, stronger effect = lower value
[21] = S. cerevisiae deletion strains, locus YFR019W, strain FAB1, stronger effect = lower value
[22] = S. cerevisiae deletion strains, locus YFR028C, strain CDC14, stronger effect = lower value
[23] = S. cerevisiae deletion strains, locus YGR040W, strain KSS1, stronger effect = lower value
[24] = S. cerevisiae deletion strains, locus YGR052W, strain FMP48, stronger effect = lower value
[25] = S. cerevisiae deletion strains, locus YGR092W, strain DBF2, stronger effect = lower value
[26] = S. cerevisiae deletion strains, locus YHR030C, strain SLT2, stronger effect = lower value
[27] = S. cerevisiae deletion strains, locus YHR079C, strain IRE1, stronger effect = lower value
[28] = S. cerevisiae deletion strains, locus YHR082C, strain KSP1, stronger effect = lower value
[29] = S. cerevisiae deletion strains, locus YHR205W, strain SCH9, stronger effect = lower value
[30] = S. cerevisiae deletion strains, locus YIL147C, strain SLN1, stronger effect = lower value
[31] = S. cerevisiae deletion strains, locus YJL095W, strain BCK1, stronger effect = lower value
[32] = S. cerevisiae deletion strains, locus YJL128C, strain PBS2, stronger effect = lower value
[33] = S. cerevisiae deletion strains, locus YJL157C, strain FAR1, stronger effect = lower value
[34] = S. cerevisiae deletion strains, locus YJR016C, strain ILV3, stronger effect = lower value
[35] = S. cerevisiae deletion strains, locus YJR066W, strain TOR1 (second series), stronger effect = lower value
[36] = S. cerevisiae deletion strains, locus YJR066W, strain TOR1, stronger effect = lower value
[37] = S. cerevisiae deletion strains, locus YKL048C, strain ELM1, stronger effect = lower value
[38] = S. cerevisiae deletion strains, locus YKL067W, strain YNK1, stronger effect = lower value
[39] = S. cerevisiae deletion strains, locus YKL101W, strain HSL1, stronger effect = lower value
[40] = S. cerevisiae deletion strains, locus YKL193C, strain SDS22, stronger effect = lower value
[41] = S. cerevisiae deletion strains, locus YKL203C, strain TOR2, stronger effect = lower value
[42] = S. cerevisiae deletion strains, locus YLR113W, strain HOG1, stronger effect = lower value
[43] = S. cerevisiae deletion strains, locus YLR133W, strain CKI1, stronger effect = lower value
[44] = S. cerevisiae deletion strains, locus YLR403W, strain SFP1, stronger effect = lower value
[45] = S. cerevisiae deletion strains, locus YML070W, strain DAK1, stronger effect = lower value
[46] = S. cerevisiae deletion strains, locus YMR001C, strain CDC5, stronger effect = lower value
[47] = S. cerevisiae deletion strains, locus YMR205C, strain PFK2 (second series), stronger effect = lower value
[48] = S. cerevisiae deletion strains, locus YMR277W, strain FCP1, stronger effect = lower value
[49] = S. cerevisiae deletion strains, locus YNL006W, strain LST8, stronger effect = lower value
[50] = S. cerevisiae deletion strains, locus YNL020C, strain ARK1, stronger effect = lower value
[51] = S. cerevisiae deletion strains, locus YNL161W, strain CBK1, stronger effect = lower value
[52] = S. cerevisiae deletion strains, locus YNL183C, strain NPR1, stronger effect = lower value
[53] = S. cerevisiae deletion strains, locus YNL207W, strain RIO2, stronger effect = lower value
[54] = S. cerevisiae deletion strains, locus YNL222W, strain SSU72, stronger effect = lower value
[55] = S. cerevisiae deletion strains, locus YNL307C, strain MCK1 (second series), stronger effect = lower value
[56] = S. cerevisiae deletion strains, locus YOL078W, strain AVO1, stronger effect = lower value
[57] = S. cerevisiae deletion strains, locus YOL136C, strain PFK27, stronger effect = lower value
[58] = S. cerevisiae deletion strains, locus YOR061W, strain CKA2, stronger effect = lower value
[59] = S. cerevisiae deletion strains, locus YOR119C, strain RIO1, stronger effect = lower value
[60] = S. cerevisiae deletion strains, locus YOR231W, strain MKK1, stronger effect = lower value
[61] = S. cerevisiae deletion strains, locus YOR329C, strain SCD5, stronger effect = lower value
[62] = S. cerevisiae deletion strains, locus YPL031C, strain PHO85, stronger effect = lower value
[63] = S. cerevisiae deletion strains, locus YPL153C, strain RAD53, stronger effect = lower value
[64] = S. cerevisiae deletion strains, locus YPL204W, strain HRR25, stronger effect = lower value
[65] = S. cerevisiae deletion strains, locus YPL209C, strain IPL1, stronger effect = lower value
[66] = S. cerevisiae deletion strains, locus YPL256C, strain CLN2, stronger effect = lower value
[67] = S. cerevisiae deletion strains, locus YPR025C, strain CCL1, stronger effect = lower value
[68] = S. cerevisiae deletion strains, locus YPR106W, strain ISR1, stronger effect = lower value
[69] = S. cerevisiae deletion strains, locus YPR111W, strain DBF20, stronger effect = lower value
[70] = S. cerevisiae deletion strains, strain NNK1, stronger effect = lower value
[71] = S. cerevisiae deletion strains, strain TSCII, stronger effect = lower value
[72] = S. cerevisiae deletion strains, locus YAL013W, strain DEP1, stronger effect = lower value
[73] = S. cerevisiae deletion strains, locus YDR150W, strain NUM1, stronger effect = lower value
[74] = S. cerevisiae deletion strains, locus YGR078C, strain PAC10, stronger effect = lower value
[75] = S. cerevisiae deletion strains, locus YPL241C, strain CIN2, stronger effect = lower value

Measured: normalized growth

O=c1c(-c2ccccc2)c(O)c2cccc3c4ccccc4n1c23
active: [1] 0.117 | [2] 0.121 | [3] 0.13 | [4] 0.148 | [5] 0.215 | [6] 0.154 | [7] 0.142 | [8] 0.226 | [9] 0.247 | [10] 0.167 | [11] 0.0962 | [12] 0.344 | [13] 0.128 | [14] 0.523 | [15] 0.134 | [16] 0.113 | [17] 0.105 | [18] 0.14 | [19] 0.115 | [20] 0.12 | [21] 0.118 | [22] 0.145 | [23] 0.124 | [24] 0.13 | [25] 0.11 | [26] 0.149 | [27] 0.143 | [28] 0.157 | [29] 0.0087 | [30] 0.123 | [31] 0.141 | [32] 0.133 | [33] 0.0913 | [34] 0.168 | [35] 0.131 | [36] 0.135 | [37] 0.122 | [38] 0.0882 | [39] 0.113 | [40] 0.139 | [41] 0.146 | [42] 0.185 | [43] 0.106 | [44] 0.00673 | [45] 0.0964 | [46] 0.119 | [47] 0.1 | [48] 0.165 | [49] 0.11 | [50] 0.115 | [51] 0.133 | [52] 0.161 | [53] 0.131 | [54] 0.11 | [55] 0.118 | [56] 0.123 | [57] 0.106 | [58] 0.0936 | [59] 0.146 | [60] 0.122 | [61] 0.12 | [62] 0.124 | [63] 0.109 | [64] 0.126 | [65] 0.129 | [66] 0.15 | [67] 0.149 | [68] 0.141 | [69] 0.147 | [70] 0.114 | [71] 0.112

Cn1c(=O)c(-c2ccccc2)c(O)c2ccccc21
active: [72] 0.868 | S. cerevisiae deletion strains, locus YBR229C, strain ROT2, stronger effect = lower value 0.887 | [8] 0.636 | [74] 0.871 | [26] 0.533 | S. cerevisiae deletion strains, locus YJL187C, strain SWE1, stronger effect = lower value 0.826 | S. cerevisiae deletion strains, locus YJR043C, strain POL32, stronger effect = lower value 0.842 | S. cerevisiae deletion strains, locus YJR075W, strain HOC1, stronger effect = lower value 0.881 | S. cerevisiae deletion strains, locus YLR039C, strain RIC1, stronger effect = lower value 0.75 | S. cerevisiae deletion strains, locus YLR058C, strain SHM2 (second series), stronger effect = lower value 0.926 | S. cerevisiae deletion strains, locus YLR085C, strain ARP6, stronger effect = lower value 0.438 | S. cerevisiae deletion strains, locus YLR262C, strain YPT6, stronger effect = lower value 0.81 | S. cerevisiae deletion strains, locus YMR219W, strain ESC1, stronger effect = lower value 0.945 | S. cerevisiae deletion strains, locus YMR263W, strain SAP30, stronger effect = lower value 0.898 | S. cerevisiae deletion strains, locus YNL153C, strain GIM3, stronger effect = lower value 0.878 | S. cerevisiae deletion strains, locus YNL322C, strain KRE1, stronger effect = lower value 0.932 | S. cerevisiae deletion strains, locus YNR030W, strain Alg12, stronger effect = lower value 0.837 | [75] 0.816 | S. cerevisiae deletion strains, locus YPR135W, strain CTF4, stronger effect = lower value 0.442 | S. cerevisiae strains, strain wild type, stronger effect = lower value 0.9
inactive: [73] 0.825 | S. cerevisiae deletion strains, locus YEL061C, strain CIN8, stronger effect = lower value 0.921 | S. cerevisiae deletion strains, locus YGR229C, strain SMI1, stronger effect = lower value 0.953 | S. cerevisiae deletion strains, locus YHR087W, strain rtc3, stronger effect = lower value 0.99 | S. cerevisiae deletion strains, locus YKL190W, strain CNB1, stronger effect = lower value 0.942 | S. cerevisiae deletion strains, locus YML094W, strain GIM5, stronger effect = lower value 0.968 | S. cerevisiae deletion strains, locus YMR307W, strain GAS1, stronger effect = lower value 0.767 | S. cerevisiae deletion strains, locus YNL298W, strain CLA4 (second series), stronger effect = lower value 0.84 | S. cerevisiae deletion strains, locus YOL006C, strain TOP1, stronger effect = lower value 0.881 | S. cerevisiae deletion strains, locus YPL055C, strain LGE1, stronger effect = lower value 0.907

O=c1c(-c2ccccc2)c(O)c2cccc3c4c(n1c23)CCCC4
inactive: [1] 0.935 | [2] 0.939 | [3] 0.926 | [4] 0.934 | [5] 0.958 | [6] 0.94 | [7] 0.944 | [8] 0.973 | [9] 0.924 | [10] 0.939 | [12] 0.957 | [14] 0.94 | [18] 0.929 | [19] 0.934 | [20] 0.952 | [22] 0.927 | [30] 0.917 | [32] 0.906 | [34] 0.926 | [40] 0.934 | [46] 0.935 | [48] 0.933 | [49] 0.932 | [51] 0.944 | [53] 0.95 | [54] 0.939 | [56] 0.927 | [61] 0.948 | [65] 0.944 | [67] 0.952 | [68] 0.93 | [69] 0.94 | [71] 0.918
active: [11] 0.39 | [13] 0.823 | [15] 0.342 | [16] 0.304 | [17] 0.459 | [21] 0.233 | [23] 0.439 | [24] 0.266 | [25] 0.172 | [26] 0.139 | [27] 0.182 | [28] 0.186 | [29] 0.314 | [31] 0.272 | [33] 0.243 | [35] 0.336 | [36] 0.26 | [37] 0.485 | [38] 0.414 | [39] 0.323 | [41] 0.283 | [42] 0.26 | [43] 0.376 | [44] 0.263 | [45] 0.318 | [47] 0.56 | [50] 0.282 | [52] 0.278 | [55] 0.167 | [57] 0.195 | [58] 0.249 | [59] 0.382 | [60] 0.25 | [62] 0.246 | [63] 0.305 | [64] 0.273 | [66] 0.228 | [70] 0.732

Cn1c(=O)c2[nH]c(-c3ccccc3)nc2n(C)c1=O
inactive: [72] 0.995 | S. cerevisiae deletion strains, locus YAL040C, strain CLN3, stronger effect = lower value 0.984 | S. cerevisiae deletion strains, locus YCL061C, strain MRC1 (second series), stronger effect = lower value 0.983 | [73] 0.975 | S. cerevisiae deletion strains, locus YDR363W, strain ESC2, stronger effect = lower value 1.01 | S. cerevisiae deletion strains, locus YER002W, strain NOP16, stronger effect = lower value 0.97 | [74] 1 | S. cerevisiae deletion strains, locus YNL175C, strain NOP13, stronger effect = lower value 0.986 | S. cerevisiae deletion strains, locus YNL197C, strain WHI3, stronger effect = lower value 0.99 | S. cerevisiae deletion strains, locus YNL224C, strain SQS1, stronger effect = lower value 0.992 | S. cerevisiae deletion strains, locus YOR083W, strain WHI5 (second series), stronger effect = lower value 1 | [75] 0.992
